Hits are enriched below; roughly 9.4% of the tested compounds scored in any of these assays.
HPGD inh – inhibitors of human 15-hydroxyprostaglandin dehydrogenase (HPGD). purified HPGD, NADH fluorescence kinetic, PGE2 substrate. P15428. actives 4.3% (n = 150,000). AID 894. Potency, µM, for the others: at the highest dose activity change, negative = inhibition, actives largely listed as inhibitors; active means well fitted inhibition curve with a large enough effect, not every such curve was filed as active; inconclusive means small, poorly fitted or top-dose-only effect, or another doubt; inactive means no such curve, though single readings can be large or run the other way; further: potency means the concentration at half of the fitted maximal effect; on the % scale 0 is the no-effect control and ±100 the full control effect
Target sequence (P15428 whole entry, looked up): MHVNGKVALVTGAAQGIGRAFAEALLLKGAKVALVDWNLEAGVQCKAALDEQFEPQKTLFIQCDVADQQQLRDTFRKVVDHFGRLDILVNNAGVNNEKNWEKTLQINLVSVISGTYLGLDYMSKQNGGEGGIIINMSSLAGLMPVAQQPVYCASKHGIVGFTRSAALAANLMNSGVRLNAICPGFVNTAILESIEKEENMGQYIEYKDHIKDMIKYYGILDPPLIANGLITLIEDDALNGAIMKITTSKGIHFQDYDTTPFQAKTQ
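NADH formation kinetics: reaction with 30 uM PGE2 and 1 mM NAD+ (final), 20 nM enzyme, Tris-HCl pH 8 with Tween 20, after 15 min compound preincubation at room temperature. Fluorescence change, last versus first of five reads.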
ALDH1A1 block – blocks purified human ALDH1A1 activity. Purified ALDH1A1, NADH fluorescence, propionaldehyde substrate. Potency, µM (doses to about 75.3 µM), inactives show at the top dose activity, negative = inhibition, hits mostly inhibitors. actives 7.3% (n = 220,000). AID 1030; active means well fitted inhibition curve with a large enough effect, not every such curve was filed as active; inconclusive means small, poorly fitted or top-dose-only effect, or another doubt; inactive means no such curve, though single readings can be large or run the other way;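 further: potency means the concentration at half of the fitted maximal effect; plate controls were no enzyme wells and a reference inhibitor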
Target sequence (P00352 whole entry, looked up): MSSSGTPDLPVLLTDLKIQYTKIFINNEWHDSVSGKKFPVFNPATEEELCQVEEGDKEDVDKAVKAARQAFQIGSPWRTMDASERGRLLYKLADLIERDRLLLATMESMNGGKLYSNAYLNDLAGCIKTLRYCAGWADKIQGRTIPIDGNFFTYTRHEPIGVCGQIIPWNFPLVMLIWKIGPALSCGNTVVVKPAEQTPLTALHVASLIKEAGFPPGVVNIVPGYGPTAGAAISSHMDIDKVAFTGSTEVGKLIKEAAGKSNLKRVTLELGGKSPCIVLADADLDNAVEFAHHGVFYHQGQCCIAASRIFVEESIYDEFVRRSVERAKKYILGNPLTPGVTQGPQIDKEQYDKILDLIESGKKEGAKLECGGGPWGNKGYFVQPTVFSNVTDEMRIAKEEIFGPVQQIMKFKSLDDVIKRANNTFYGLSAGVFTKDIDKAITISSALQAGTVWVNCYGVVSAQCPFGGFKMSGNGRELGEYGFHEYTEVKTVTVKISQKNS
HttQ103 aggreg – mutant huntingtin aggregation inhibition. Potency, µM (series often up to 46.1 µM), for the others: at the top dose activity change, negative = inhibition, most hits filed as inhibitors. PC12 HttQ103-GFP aggregates, Acumen cytometry, 40 h. actives 1.1% (n = 220,000); further: potency means the concentration at half of the fitted maximal effect; on the % scale 0 is the no-effect control and ±100 the full control effect; nearly all actives have a fitted effect of over 60% in size
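Steps: seed 1500 PC12 HTTQ103-GFP cells/well; add tebufenozide, 100 nM final; add compound titration; add ATPLite reagent; quantify GFP aggregates by laser scanning cytometry.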
IMPase Li inh – cell-permeable IMPase inhibitors with lithium potentiation | CHO-M1 cells, IP1 TR-FRET (IP-One), carbachol + lithium | Potency, µM (doses to about 59.4 µM), for the others: top-dose activity, negative = IMPase inhibition, actives largely listed as inhibitors | actives 0.35% (n = 210,000);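 further: IP1 builds up when IMPase is blocked and the TR-FRET signal falls; potency means the concentration at half of the fitted maximal effect; plate controls were basal vehicle for no effect and high inhibitor control for full effect; nearly all actives have a fitted effect of over 50% in size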
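Steps: plate 2000 CHO-M1 cells per well and culture 16–30 h; add compound and lithium; incubate 30 min, 37C; add d2-IP1 tracer and Eu cryptate anti-IP1 antibody in lysis buffer; read after 10 min at room temperature.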
HTT ATP protect – cytoprotection in Huntington HTT-Q103 PC12 cell model; PC12 HTT-Q103 induced, cytoprotection, ATP luminescence, 40 h; Potency, µM (series often up to 56.4 µM), inactives show cytoprotection (ATP increase), hits mostly activators; actives 0.14% (n = 230,000); further: potency means the concentration at half of the fitted maximal effect; % of control where 0% means no effect; nearly all actives have a fitted effect of over 45% in size
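Compounds added alongside 100 nM tebufenozide, which induces toxic Q103 huntingtin exon 1-GFP in stable PC12 cells; surviving cells quantified by luminescent ATP measurement. Medium: phenol red-free DMEM, 5% equine and 5% calf serum.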
IMPase inh – cell-permeable inhibitors of inositol monophosphatase (IMPase); 120,000 tested, under 10 active; P97697; CHO-M1 cells, IP1 accumulation, HTRF TR-FRET ratio; inhibition (IP1 accumulation), % at 46.1 µM; active means well fitted curve in the direction sought with a large enough effect in the signal ratio, not every such curve was filed as active; inconclusive means small, poorly fitted or top-dose-only effect, or a change in a side signal; inactive means no such curve, though single readings can be large or run the other way; the % refers to the signal ratio;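 further: cells stimulated with carbachol in lithium chloride buffer; plate controls were DMSO basal wells for no effect and reference inhibitor wells for full effect; higher means more IMPase inhibition seen as more IP1 and lower FRET ratio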
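Seeded CHO-M1 cells were dosed with compound at up to 46 uM, stimulated with carbachol for 30 min, then lysed in IP-One detection reagents. Higher IP1 lowers the TR-FRET signal.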
The depositor's hits bear a star; ? = inconclusive; . = not tested or not shown; [ ] = dose if it differs, or a comment. Unless noted, the call rests on the fitted dose curve; in most records, active means well fitted curve in the direction sought with a large enough effect; inconclusive means small, poorly fitted or top-dose-only effect, or another doubt; inactive means no such curve, though single readings can be large; an effect the other way counts as inactive or inconclusive.

SMILES	HPGD inh	ALDH1A1 block	HttQ103 aggreg	IMPase Li inh	HTT ATP protect	IMPase inh
COn1c(SC2CCCCC2)nc2ccccc2c1=O	31.6µM*	31.6µM*	-23.4%	-0.6%[38.3 µM]	-15.5%	-6.7
Cc1cc2ccc(=O)oc2cc1OC[C@@H](O)C(C)(C)O	?	?	.	-0.4%	26.5%[1.9 µM]	-10.3
COc1ccc(C2CC(=O)N(CCCN(C)CCc3ccc(OC)c(OC)c3)C2)cc1 (stereo not drawn)	.	14.1µM*	?	13.2%	-33.5%	.
CNC(=O)c1cc2c(ccc3ccccc32)o1	.	?	-0.8%	-7.1%	-48.9%	.
CN(C)/C=N/c1c(C#N)nnn1Cc1ccccc1	20µM*	?	-13.1%	9.1%[38.3 µM]	-79.5%	-0.4
CCCCn1c(=O)c(-[n+]2ccccc2)c([O-])c2ccccc21	-10.6%	14.1µM*	8.5%[9.22 µM]	-0.2%[38.3 µM]	12.4%	5.8
Cc1ccc(Cn2c(SCC(=O)N3CC(=O)Nc4ccccc43)nc3ccccc3c2=O)cc1	.	?	9.6%	.	20.2%[10 µM]	-1.5
Cc1ccc(CSCCNC(=O)CN(c2cc(C)ccc2C)S(C)(=O)=O)cc1	.	?	?	11.9%	-4.4%[10 µM]	.
CCOC(=S)N/C(=N\S(=O)(=O)c1ccccc1)c1ccccc1	?	11.2µM*	20.0%	-5.4%	37.4%[10 µM]	12.5
CCOc1cccc(C2C(C(=O)c3ccc(C)o3)=C(O)C(=O)N2c2nccs2)c1 (stereo not drawn)	.	2.2%	8.9%	.	-16.2%	?
O=S1(=O)c2ccccc2N=NN1Cc1ccc(Cl)cc1	28.2µM*	2.38µM*	9.6%	30.8%[38.3 µM]	-54.6%[10 µM]	1.3
CC(=O)c1cccc(CN2CCCC(CCC(=O)NCc3ccc(F)c(F)c3)C2)c1 (stereo not drawn)	.	0.5%	-19.4%[9.22 µM]	18.4%	5.9%[10 µM]	.
Cc1ccc(S(=O)(=O)N(C(=O)c2ccncc2)c2ccc(OC(=O)c3ccncc3)c3ccccc23)c(C)c1	28.2µM*	7.94µM*	?	47.2%[38.3 µM]	-96.6%	15.2
N#Cc1c(NC(=S)NC(=O)Cc2cccs2)sc2c1CCCCC2	-26.6%	3.98µM*	0.6%	0.8%[38.3 µM]	-46.8%	-8.0
O=C(CCCn1c(SCC(=O)NC2CCCCC2)nc2ccccc2c1=O)NCC1CCCO1 (stereo not drawn)	?	?	13.2%	-9.1%[38.3 µM]	-7.9%	?
C=Cc1ccccc1C=C	-2.9%	1.3%	.	6.5%	-0.7%	.
CSC1=C(C#N)C(c2sccc2C)CC(=O)N1 (stereo not drawn)	.	10µM*	.	9.1%	.	.
O=C(c1cnn2c(C(F)(F)F)cc(-c3ccc4c(c3)OCO4)nc12)N1CCCCC1	2.82µM*	1.9%	-10.7%	-4.9%[38.3 µM]	-12.9%[10 µM]	1.6
COc1ccc(S(=O)(=O)n2nc(-c3cc(OC)c(OC)c(OC)c3)cc2N)cc1OC	-10.6%	5.1%	26.5%	7.6%	-18.3%	-9.3
O=C(NC(=S)Nc1ccc(CN2CCCCC2)cc1)c1cccc(OCc2ccccc2)c1	.	?	?	29.0%	5.2%[10 µM]	.
CC(C(=O)NCC1CCCCC1)N1CCN(S(=O)(=O)c2ccccc2F)CC1 (stereo not drawn)	.	15.8µM*	11.8%	9.2%	10.5%[10 µM]	.
CCNc1ncc2nc(-c3ccc(F)cc3)c(=O)n(CCOC)c2n1	.	?	.	?	-24.8%	.
Cc1ccc2ccc(S(=O)(=O)n3nc(C)cc3C)cc2c1	?	0.891µM*	-14.1%	28.1%	-4.0%[10 µM]	5.0
COC(=O)C(O)C1C(C)(C)C(OC(C)=O)C2CC3=C4CC(=O)OC(c5ccoc5)[C@]4(C)CCC3[C@@]1(C)C2=O (stereo partly drawn)	-5.8%	-0.4%	.	9.0%	?	.
O=C(O)c1ccc(CSc2nc3ccc(NC(=O)c4ccccc4C(=O)O)cc3s2)cc1	.	12.3%	-1.7%	10.0%	12.0%[10 µM]	.
SMILES	HPGD inh	ALDH1A1 block	HttQ103 aggreg	IMPase Li inh	HTT ATP protect	IMPase inh
Cc1cc(C)c2cc(C#N)c(SCC(=O)NCC3CCCO3)nc2c1 (stereo not drawn)	-6.9%	0.2%	5.3%	17.1%[38.3 µM]	-7.5%[10 µM]	-10.2
CN(C)CCN1C(=O)c2ccccc2N(C)c2ccccc21	.	-1.3%	0.8%	-5.9%	1.5%	.
CCN(CC)S(=O)(=O)c1ccc(N2CCOCC2)c(NC(=O)c2cccc3ccccc23)c1	-18.2%	12.6µM*	-1.7%	3.9%	2.6%[10 µM]	.
O=C(c1ccccc1)N(Cc1ccc(F)cc1)C1CCS(=O)(=O)C1 (stereo not drawn)	1.6%	?	-1.7%	-19.9%[38.3 µM]	-8.6%[0.074 µM]	4.4
COCc1cc(C)nc(OCC(=O)N/N=C/c2ccccc2O)c1C#N	.	2.5%	11.2µM*	-2.2%	-101.9%	.
O=Cc1ccc(CO)o1	-9.6%	?	.	5.6%	2.3%	.
Cc1ccc2oc(-c3cc(NC(=O)Cc4ccccc4)ccc3Cl)nc2c1	.	.	.	.	.	-15.9
C/C(=C(\C#N)C(=O)NC1CCCCC1)N(C)C	15.8µM*	-8.2%	1.1%	0.5%[38.3 µM]	-9.2%	-5.3
CC(C)CCSc1nnc2n(-c3ccccc3)c(=O)c3c4c(sc3n12)CC(C)CC4 (stereo not drawn)	.	.	.	.	.	-2.0
COC(=O)N1C2CC(=O)O[C@@H]3c4cc5c(cc4[C@]1(C)[C@@]3(Br)c1ccccc12)OCO5	?	?	.	0.3%	3.6%[10 µM]	.
CCCCN(C)C1=CC2=CC(=C(C#N)C#N)CCC2CC1 (stereo not drawn)	-19.1%	?	0.316µM*	21.8%	5.9%[10 µM]	.
CC(=O)Nc1cccc(NC(=O)CSc2nnnn2C(C)C)c1	-3.2%	14.1µM*	4.6%	3.0%	29.8%[10 µM]	6.1
COc1ccc(NC(=O)C2C3CCC4C(CCC32)C4(Cl)Cl)cc1 (stereo not drawn)	-11.4%	-0.7%	-3.0%	1.0%	.	.
NCCCCCc1cnc[nH]1	-3.9%	2.8%	.	-4.8%	0.794µM*	.
CCCC(=O)N(c1ccc2oc3c(c2c1)CCCC3)S(=O)(=O)c1ccc(CC)cc1	.	.	.	.	.	2.9
CCN(CC)S(=O)(=O)c1ccc(N=Nc2c(C)[nH]n(C(N)=S)c2=O)cc1	35.5µM*	7.94µM*	17.1%	35.0%	-2.4%[1.9 µM]	8.5
COc1ccc(C(=O)NC(=S)Nc2ccccc2N2CCCCC2)cc1[N+](=O)[O-]	-16.2%	?	-14.4%	11.7%	5.3%[10 µM]	.
S=C(c1ccc(N2CCCC2)cc1)N1CCCCC1	14.1µM*	20µM*	-13.5%	30.3%[38.3 µM]	-22.9%	9.9
COC(=O)c1ccc(C(NC(=O)OCc2ccccc2)/C(=C/[C@@H](C)C(=O)NCCc2c[nH]c3ccccc23)c2cccnc2)cc1 (stereo partly drawn)	-9.6%	-4.6%	.	-8.0%	2.8%	.
COc1ccc2c(c1)OC/C(=C\c1ccc(OC)c(O)c1)C2=O	11.2µM*	5.62µM*	.	33.3%	6.31µM*	.

From PubChem BioAssay
